Experimental data from the OligoGym collection.

Biological target: YPEL3
Test: pooled miR-30 sensor sort-seq; sequence = guide strand
Conditions: shRNA
Note: reference of the scale not given here.

| Sequence | sensor-assay potency score (higher = more potent) |
| --- | --- |
| ATATACAGGAGCTAGATCCGTC | 0.357 |
| TTGGAGATGAGGTCGTCGTGGT | 0.122 |
| TTGTACTTCTGGCTGCTCTCAA | 0.24 |
| TTTGAAATCCGCACCATGGCGG | -0.368 |
| ACAATCATCCAAGTAGGCCTGA | 0.225 |
| TTCAATGATGTACTTCCCCTCT | -0.135 |
| TCTTGCAGTTCTCGCAGTGGAT | -1.02 |
| TTCCCCTCTTTGTACTTCTGGC | -0.928 |
| TTATGTACAAACGCTACAGAAC | -1.18 |
| TTGAGTTCAATGATGTACTTCC | 0.797 |
| TTCTCGCAGTGGATGTCGGCGA | -0.367 |
| TATACCTCCGGTGACAATCATC | -1.49 |
